Lassa entry inh: Lassa virus entry inhibition; Lassa virus pseudotype entry inhibition, cell reporter; Potency, µM (doses to about 37.9 µM), inactives show at the top dose activity change, negative = inhibition, most hits filed as inhibitors; 1.2% of 300,000 active; AID 540256; calls by dose curve; tested in HEK293 cells; also: potency is read from the fitted curve at half-maximal effect; % is scaled to controls: 0 for no effect and ±100 for the full control effect; nearly all actives have a fitted effect of over 50% in size
Cycloheximide cs: counter-screen for Shiga toxin inhibitors: cycloheximide protein synthesis inhibition | AID 2314 | cell reporter, cycloheximide protein synthesis inhibition counterscreen | max response, % | 12% of 300,000 active; in the data active = max response mostly above about 13%, no sharp cut-off; inactive = mostly below about 14%; also: read at 38.3 µM for the half of the compounds with a filed dose; 0% is about no effect
Shiga inhibitor: inhibitors of Shiga toxin in Vero cells; Vero cells, Shiga toxin protein synthesis inhibition reporter; inhibition, % at 38.7 µM; 9.2% of 290,000 active; AID 2315; in the data active = inhibition mostly above about 28%, no sharp cut-off; inactive = mostly below about 43%; also: 0% is about no effect
Pf growth 96h: P. falciparum growth inhibition at 96 hours; Potency, µM (highest dose often 28.7 µM), without a hit: at the top dose activity change, negative = inhibition, most hits filed as inhibitors; AID 504834; 6.9% of 320,000 active; P. falciparum luciferase reporter growth, 96 h; also: potency is read from the fitted curve at half-maximal effect; % is scaled to controls: 0 for no effect and ±100 for the full control effect
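Two-generation exposure (96 h) targets delayed-death phenotype. Reporter parasites carrying integrated firefly luciferase, in red cells at 2% hematocrit and 0.05% parasitemia final, kept at 37 C, 5% CO2; luminescence loss indicates inhibition.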
Marburg entry inh: blocks Marburg virus binding to or entry into cells | Marburg virus pseudotyped entry inhibition, cell reporter | Potency, µM (doses to about 37.8 µM), for inactives: at the highest dose activity change, negative = inhibition, hits mostly inhibitors | 1.8% of 300,000 active | AID 540276; calls by dose curve; tested in HEK293 cells; also: potency is read from the fitted curve at half-maximal effect; % is scaled to controls: 0 for no effect and ±100 for the full control effect
Pf growth 48h: inhibits P. falciparum growth in the first generation, 48 h. Potency, µM (titrated, usually from 28.7 µM), for inactives: at the highest dose activity change, negative = inhibition, usual class: inhibitors. P. falciparum luciferase growth in erythrocytes, 48 h. 5.9% of 310,000 active; also: potency is read from the fitted curve at half-maximal effect; % is scaled to controls: 0 for no effect and ±100 for the full control effect
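Luciferase-expressing P. falciparum in infected erythrocytes (2% hematocrit, 0.1% parasitemia final) in RPMI 1640/0.5% Albumax were exposed to compound for 48 hours at 37 C, 5% CO2; growth read as luminescence.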
The depositor's hits bear a star; ! = not active in a repeat; [ ] = remark or other dose. A selection: hits, their analogues and other compounds. The true share with any hit is near 19%. Unless noted, calls follow the shape of the dose curve; as a rule, active = well fitted inhibition curve with a large enough effect; inconclusive = small, poorly fitted or top-dose-only effect, or another doubt; inactive = no such curve, though single readings can be large or run the other way.

Cc1nc(CNC(=O)c2cc(COc3c(F)cccc3F)on2)cs1 was read as Lassa entry inh 2.5%, Cycloheximide cs 12.4, Shiga inhibitor 39.1, Pf growth 96h 7.2%, Marburg entry inh -0.8%[46.1 µM] and Pf growth 48h 12.1%.
`Cc1ccc(Nc2nc3ccccc3n3cnnc23)cc1C` gave Lassa entry inh -20.4%[46.1 µM], Cycloheximide cs 37.0*, Shiga inhibitor 31.3*, Pf growth 96h -0.2% and Marburg entry inh 2.0%[46.1 µM].
Screening COc1cc(C#CC#CCN2CCCCC2)ccc1O returned Lassa entry inh inconclusive, Cycloheximide cs 16.4, Shiga inhibitor 8.5, Pf growth 96h 20.4%, Marburg entry inh inconclusive and Pf growth 48h 8.28µM*.
Nc1nc(CSc2nc3ccccc3s2)nc(Nc2ccccc2)n1 was read as Cycloheximide cs 20.7*, Shiga inhibitor -13.6, Pf growth 96h -16.5%, Marburg entry inh -4.3% and Pf growth 48h -14.4%.
CC(C)C[C@H](NC(=O)OC(C)(C)C)c1nnc(SCC(=O)Nc2ccc(Br)cc2)o1 was read as Lassa entry inh -27.7%, Cycloheximide cs -1.5, Shiga inhibitor 23.3, Pf growth 96h inconclusive, Marburg entry inh 3.5% and Pf growth 48h inconclusive.
COCCNCCCOc1ccc(C)cc1Br was read as Cycloheximide cs 9.3, Shiga inhibitor 27.5, Pf growth 96h -0.8% and Pf growth 48h 37.7%.
`COc1cccc(CNC(=O)Cn2c(=O)n3nc(-c4cccc(F)c4)nc3c3ccccc32)c1` gave Lassa entry inh 8.1%[46.1 µM].
`Cc1ccc2[nH]c(C(=O)N3CCN(C(c4ccccc4)c4ccccc4)CC3)cc2c1` gave Lassa entry inh inconclusive, Cycloheximide cs -2.1, Shiga inhibitor -19.2, Pf growth 96h inconclusive, Marburg entry inh -8.7% and Pf growth 48h 2.62µM*.
Screening O=C1OCCN/C1=C/C(=O)c1ccccc1 returned Marburg entry inh 4.8%[14.2 µM].
For Cc1ccc(OCCNC(=O)c2ccc3c(c2)OCO3)cc1 the results were Cycloheximide cs 42.3*, Shiga inhibitor 65.6*, Pf growth 96h 28.7% and Pf growth 48h inconclusive.
O=C(Nc1ccc([N+](=O)[O-])cn1)C1CC2CCC1C2 (configuration not stated) was read as Lassa entry inh 4.5%, Cycloheximide cs 13.0, Shiga inhibitor 17.1*, Pf growth 96h 59.2%, Marburg entry inh 7.4% and Pf growth 48h 53.7%.
`COc1ccc(C(=O)C2CCCN(Cc3c(O)cccc3OC)C2)cc1OC` (configuration not stated) gave Lassa entry inh -10.3%[46.1 µM], Cycloheximide cs -1.9, Shiga inhibitor -3.0, Pf growth 96h inconclusive, Marburg entry inh inconclusive and Pf growth 48h inconclusive.
`CC(C)C(=O)N1CCN(c2ccc(NC(=O)c3cccs3)cc2Cl)CC1` gave Cycloheximide cs 12.1, Shiga inhibitor 24.8*, Pf growth 96h -1.3% and Pf growth 48h inconclusive.
Screening Nc1c(C(=O)CCC(=O)O)oc2ccc(Cl)cc12 returned Cycloheximide cs 0.6, Shiga inhibitor 4.5, Pf growth 96h 1.4% and Marburg entry inh -1.6%.
For COc1ccccc1Nc1nc(N)nc(-c2cc3ccccc3o2)n1 the results were Lassa entry inh 18.1%, Cycloheximide cs 32.6*, Shiga inhibitor active, Pf growth 96h 31.7%, Marburg entry inh inconclusive and Pf growth 48h 37.7%.
CC/C(=N/NC(=O)c1ccc(Br)o1)c1ccc(Cl)cc1 was read as Lassa entry inh 17.5%, Cycloheximide cs 39.2*, Shiga inhibitor 125.1*, Pf growth 96h -10.2%, Marburg entry inh -14.5% and Pf growth 48h -6.9%.
For COc1cccc(CN2CCCN(Cc3ccc(F)cc3)S2(=O)=O)c1 the results were Lassa entry inh -1.2%[46.1 µM].
Screening Cc1ccccc1Cn1c(CN2CCN(C(=O)c3ccco3)CC2)nc2c1c(=O)n(C)c(=O)n2C returned Cycloheximide cs -2.5, Shiga inhibitor -13.4, Pf growth 96h inconclusive, Marburg entry inh 0.0% and Pf growth 48h inconclusive.
`CN(Cc1cnccn1)C(=O)CC1C(=O)NCCN1Cc1cccc(F)c1` (configuration not stated) gave Lassa entry inh -1.7%, Cycloheximide cs 1.0, Shiga inhibitor -22.3, Pf growth 96h -0.3%, Marburg entry inh -8.3% and Pf growth 48h 19.7%.
`CCOc1ccc2nc(SCC(=O)N(CCOC)c3c(N)n(Cc4ccccc4)c(=O)[nH]c3=O)[nH]c2c1` gave Lassa entry inh -3.9%, Pf growth 96h -22.3%, Marburg entry inh -1.4% and Pf growth 48h inconclusive.
`COC(=O)CN1C(=O)c2cccc3cccc1c23` gave Lassa entry inh 21.2%[46.1 µM], Cycloheximide cs -1.3, Shiga inhibitor -7.1, Pf growth 96h inconclusive, Marburg entry inh inconclusive and Pf growth 48h 4.8%.
For O=C1C([N+](=O)[O-])=C(O)c2cccc3cccc1c23 the results were Cycloheximide cs 11.1*, Shiga inhibitor 8.5, Pf growth 96h 24.5% and Pf growth 48h -0.1%.
For O=C(NCCC1=CCCCC1)c1cc(S(=O)(=O)N2CCOCC2)c(Cl)cc1Cl the results were Lassa entry inh -8.0%, Pf growth 96h 16.7%, Marburg entry inh 28.2% and Pf growth 48h inconclusive.
Cc1ccc(C)c(NC(=O)c2ccccc2C(=O)c2ccccc2)c1 was read as Cycloheximide cs 6.4, Shiga inhibitor 13.4, Pf growth 96h 0.0% and Pf growth 48h inconclusive.
Screening Oc1ccccc1CNc1nccs1 returned Lassa entry inh inconclusive, Cycloheximide cs -1.8, Shiga inhibitor 17.7, Pf growth 96h -11.4% and Marburg entry inh 3.8%.
COc1ccccc1CC(=O)N1CCCc2ccccc21 was read as Lassa entry inh -0.4%, Cycloheximide cs -4.7, Shiga inhibitor -15.3, Pf growth 96h -19.7% and Marburg entry inh -6.3%.
For O=C1C(=O)N(CCN2CCOCC2)C(c2ccccn2)/C1=C(/O)c1ccc(F)cc1 (configuration not stated) the results were Lassa entry inh 8.4%, Cycloheximide cs 9.8, Shiga inhibitor 15.0, Pf growth 96h inconclusive, Marburg entry inh 1.9% and Pf growth 48h inconclusive.
For C=C1CC(COc2ccc3c(C)c(Cl)c(=O)oc3c2)(c2ccccc2)OC1=O (configuration not stated) the results were Lassa entry inh 10µM* and Marburg entry inh 7.08µM*.

Screens from PubChem.
